Measured values: PubChem BioAssay (NCI)
The panel holds about 83,000 compounds, 20% with a hit somewhere; the sample as a whole holds those more often.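 Percent growth is the endpoint: 0 to 100 indicates growth inhibition (40 means 60% inhibition), 0 means no net growth, and negative values indicate cell death.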 Calls of active or inactive are those of the source.

tested on: UO-31 renal; assay: NCI-60 one-dose screen, 48 h (100 = growth as untreated, 0 = no growth, -100 = all killed); conditions: 10 µM unless noted
Method: Growth inhibition of the UO-31 human tumor cell line is measured as a screen for anti-cancer activity. Cells are grown in 96 well plates and exposed to the test compound for 48 hours. Compounds are tested at a single concentration, which is 10^-5 M for most compounds. The reported endpoint is percent growth (GI% or GIPRCNT), where numbers from 0 - 100% represent growth inhibition, and numbers from -100% - 0 represent cell death. For example, a value of 40 represents 60% growth inhibition. A value of 0 means no net growth occurred over the course of the experiment. A value of -40 indicates 40% of cells at the beginning of the experiment died by the end of the experiment. A value of -100 means all cells are dead at the end of the experiment.
NCI-60 Human Tumor Cell Lines Screen was performed using the standard one-dose NCI protocol, which is described in more detail at https://dtp.cancer.gov/discovery_development/nci-60/default.htm.
Compounds with GIPRCNT values below 10 were considered active. Activity score was based on GIPRCNT using the following formula: […]
Score is 0 for GIPRCNT values of 100 or above, 50 for GIPRCNT values of 0, and 100 for GIPRCNT values of -100.

SMILES | growth
CC12O[C@H](C[C@@H](OC(=O)CCC(=O)O)[C@H]1O)n1c3ccccc3c3c4c(c5c6ccccc6n2c5c31)C(=O)NC4=O | -15.9% (active)
C=CCN(/C=C1/C(=O)O[C@H](COC)[C@@]2(C)C1=C(O)C(=O)C1=C2[C@H](OC(C)=O)C[C@]2(C)C(=O)CC[C@@H]12)CC=C | 3.12% (active)
CC[C@@H]1C(=O)N(C)c2cnc(Nc3ccc(C(=O)NC4CCC(N5CCN(CC6CC6)CC5)CC4)cc3OC)nc2N1C(C)C (stereo not given in full) | -52.3% (active)
COc1ccc(-c2cc3c(C)nc(N)nc3n(C3CCC(OCCO)CC3)c2=O)cn1 (stereo not given) | -33.8% (active)
CCCCCCCCCCCC[n+]1ccccc1 | 35% (inactive)
CC(=O)CC1CCCC1c1ccc2ccccc2c1 (stereo not given) | 84.7% (inactive)
CCc1nc2cc(F)c(/C=C/C(=O)NO)cc2c(=O)n1CCc1ccccc1 | -15% (active)
Cc1ccc(-c2nc3ccc(Cl)cn3c2NC2CCCCC2)o1 | 58.5% (inactive)
COC(=O)[C@@H](NC(=O)[C@@H](OC)[C@@H]1Cc2cc3cc(OC4CC(OC5CC(O)C(O)C(C)O5)C(O)C(C)O4)c(C)c(O)c3c(O)c2C(=O)[C@H]1OC1CC(OC2CC(OC3CC(C)(O)C(O)C(C)O3)C(O)C(C)O2)C(O)C(C)O1)C(C)C (stereo not given in full) | 7.39% (active)
Cc1nc(Nc2n[nH]c3c2CN(C(=O)N[C@H](CN(C)C)c2ccccc2)C3(C)C)c2sccc2n1 | -11.3% (active)
CC(=Nc1ccccc1)C1=C(O)C(Cc2ccccc2)NC1=O (stereo not given) | 43.6% (inactive)
O=C1CCC(=O)CC1 | 86.4% (inactive)
C#Cc1cccc(Nc2ncnc3cc(OC)c(OCCCCCCC(=O)NO)cc23)c1 | -16.8% (active)
C[C@@H]1COCCN1c1cc(C2([S@](C)(=N)=O)CC2)nc(-c2ccnc3[nH]ccc23)n1 | 13.2% (inactive)
O=C(Cn1c(=O)ccn(CCCCCCCCOc2ccc(Br)cc2)c1=O)Nc1ccc(Oc2ccc(Cl)cc2)cc1 | 32.7% (inactive)
CCN(CC)CCCC(C)Nc1cc(-c2ccc(C(F)(F)F)cc2)c(C#N)c2nc3ccccc3n12 (stereo not given) | -76.5% (active)
C[C@H]1Oc2cc(cnc2N)-c2c(nn(C)c2C#N)CN(C)C(=O)c2ccc(F)cc21 | 84.3% (inactive)
CSc1nc2ncnc(SC)c2[nH]1 | 82% (inactive)
CCCCCCCC(=O)SCC/C=C/[C@@H]1CC(=O)NCc2cccc(n2)C2=N[C@@](C)(CS2)C(=O)N[C@@H](C(C)C)C(=O)N1 | 50.8% (inactive)
COc1c(C(NC(=O)c2ccccc2)c2sccc2C)cc(Cl)c2cccnc12 (stereo not given) | 89.9% (inactive)

SMILES | growth
Cn1cc(-c2ccc(F)c(C(F)(F)F)c2)nc1C1CCN(c2ncnc3[nH]ncc23)CC1 | 63.8% (inactive)
Cc1nc(-c2cn3c(n2)-c2ccc(-c4cnn(C(C)(C)C(N)=O)c4)cc2OCC3)n(C(C)C)n1 | 5.32% (active)
O=C(Nc1nc2cccc(-c3ccc(CN4CCS(=O)(=O)CC4)cc3)n2n1)C1CC1 | 75.3% (inactive)
NC(=O)c1n[nH]n2c1nc(=O)c1c3c(sc12)CCCC3 | 84.4% (inactive)
CCOc1cc2ncc(C#N)c(Nc3ccc(F)c(Cl)c3)c2cc1NC(=O)/C=C/CN(C)C | -92.2% (active)
C/C(=C(/c1ccc(Cl)cc1)c1ccc(OCCN2CCCCCC2)cc1)c1ccccc1 | 70.9% (inactive)
CS(=O)(=O)N1CCc2c(-c3cnc(N)nc3)nc(N3CCOCC3)nc21 | -21.8% (active)
CC/C(=C(\c1ccc(OCCN2CCCCCCC2)cc1)c1ccc(OC(=O)C2CCCCC2)cc1)c1ccc(Cl)cc1 | 73.8% (inactive)
N#Cc1ccc(-n2nnc3ccccc32)cc1C#N | 88.5% (inactive)
COc1cnc2c(c1)C(=O)c1c-2n(CCCN2CCC(N)CC2)c(=O)c2cc([N+](=O)[O-])ccc12 | 63.7% (inactive)
NC1=Nc2ccccc2N(O)N1 | 88.4% (inactive)
Cc1cc(C)n(CC(=O)Nc2ccc(-c3nc4ccccc4s3)cc2)n1 | 83.8% (inactive)
NC1=Nc2cc(OCCCN3Cc4ccccc4C3)c(OCC3CC3)cc2C12CCCC2 | 42.1% (inactive)
COc1ccc2c(c1OC)C(=O)O[C@@H]2[C@H]1c2c(c(C#CC#Cc3ccc(F)c(F)c3)c3c(c2OC)OCO3)CCN1C | 70.5% (inactive)
CCCc1cc2cc(-n3nc(C)c4c3CC(C)(C)CC4=O)cc(NC3CCC(O)CC3)c2c(=O)[nH]1 (stereo not given) | 29.7% (inactive)
Ic1ccccc1-c1ccccc1 | 85.5% (inactive)
CN(N)c1nc2sc3c(c2c(=O)[nH]1)CCCC3 | 72.9% (inactive)
CC(C)Nc1cc(-c2c[nH]c(C(=O)N[C@H](CO)c3cccc(Cl)c3)c2)c(Cl)cn1 | 18.2% (inactive)
CC(C)(C)c1cnc(CSc2cnc(NC(=O)C3CCNCC3)s2)o1 | -4.7% (active)
CN1CCN(c2nc(NCCNc3ccnc4cc(Cl)ccc34)c3ccccc3n2)CC1 | -9.51% (active)
